In the supplement of paper PMC10849652:
About 7,900 targets were measured; listed, in parts, are those with a hit and a random draw of the rest. About 0.6% of all pairs of compound and target were hits.

Columns and labels:
Assay in all cases: log2 fold change, soluble protein after heating vs DMSO (PISA); higher = thermal stabilisation; K562 cells, 10 uM, 30 min; active = over 0.2 and 3.5 SD of the protein, either way, in both replicates (recomputed)
[1] = compound: C1=CC=C(C=C1)[C@H](COC2=CC3=C(C=C2)NC(=O)N3)NC(=O)C4=CC=CN(C4=O)CC5=CC(=C(C=C5)F)F
Summary of the method: (§1)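 Soluble protein was quantified by TMTpro 16plex LC-MS/MS after channel sums were equalised. It was obtained as the supernatant after 21,000xg for 90 min from pooled aliquots of K562 cells (2×10^6 cells/mL, 10 μM compound, 30 min) heated for 3 min across 48°C-58°C and extracted in PBS with 0.5% NP-40 at 4°C. Thermal stability values are relative to control samples and come from duplicates. They are given as log2 fold changes.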

[2] = compound: CC1=C(SC2=C1C(=N[C@H](C3=NN=C(N32)C)CC(=O)N)C4=CC=C(C=C4)Cl)C
Summary of the method: as §1

[3] = compound: CC1=C2C(=CC=C1)N=C(N(C2=O)C3=CC=CC=C3C)CN4C=NC5=C(N=CN=C54)N
Summary of the method: as §1

[4] = compound: Cc1sc2c(c1C)C(c1ccc(Cl)cc1)=N[C@@H](CC(=O)OC(C)(C)C)c1nnc(C)n1-2
Summary of the method: as §1

[5] = compound: c1ccc([C@@H]2C[C@H]2NC2CCNCC2)cc1
Summary of the method: as §1

Measured: log2 fold change

TFB2M (UniProt Q9H5Q4)
inactive: [1] -0.019 | [2] 0.035 | [3] 0.103 | [4] -0.019 | [5] -0.022

SP100 isoform 4 (UniProt P23497)
UniProt P23497, sequence (P23497 whole entry, looked up): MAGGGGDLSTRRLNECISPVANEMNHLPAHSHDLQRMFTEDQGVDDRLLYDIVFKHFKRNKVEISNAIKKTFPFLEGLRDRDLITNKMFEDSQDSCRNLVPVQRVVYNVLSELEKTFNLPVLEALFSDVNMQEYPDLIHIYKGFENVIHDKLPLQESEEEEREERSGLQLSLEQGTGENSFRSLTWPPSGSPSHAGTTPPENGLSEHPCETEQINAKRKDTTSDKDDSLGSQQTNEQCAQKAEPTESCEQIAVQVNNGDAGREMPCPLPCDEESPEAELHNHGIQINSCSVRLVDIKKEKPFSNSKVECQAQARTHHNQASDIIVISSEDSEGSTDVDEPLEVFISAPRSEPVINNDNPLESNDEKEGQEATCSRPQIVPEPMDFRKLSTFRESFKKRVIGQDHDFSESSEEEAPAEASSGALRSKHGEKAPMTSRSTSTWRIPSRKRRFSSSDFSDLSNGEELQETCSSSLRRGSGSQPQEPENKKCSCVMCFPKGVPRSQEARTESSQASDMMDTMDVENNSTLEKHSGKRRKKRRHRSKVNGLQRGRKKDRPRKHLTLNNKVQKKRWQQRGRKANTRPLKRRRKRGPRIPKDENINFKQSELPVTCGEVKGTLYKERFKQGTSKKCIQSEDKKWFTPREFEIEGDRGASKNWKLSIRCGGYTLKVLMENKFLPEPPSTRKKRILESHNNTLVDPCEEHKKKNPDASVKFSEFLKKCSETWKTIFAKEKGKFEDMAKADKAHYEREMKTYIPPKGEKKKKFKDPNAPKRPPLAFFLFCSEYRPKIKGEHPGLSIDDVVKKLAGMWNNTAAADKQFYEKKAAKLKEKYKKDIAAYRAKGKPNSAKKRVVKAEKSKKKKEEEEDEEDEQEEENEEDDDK
inactive: [1] -0.006 | [2] -0.015 | [3] -0.047 | [4] 0 | [5] 0.024

STAT5A (UniProt P42229)
inactive: [1] -0.028 | [2] 0.058 | [3] 0.134 | [4] -0.006 | [5] 0.008

TIMM13 (UniProt Q9Y5L4)
UniProt Q9Y5L4, sequence (Q9Y5L4 whole entry, looked up): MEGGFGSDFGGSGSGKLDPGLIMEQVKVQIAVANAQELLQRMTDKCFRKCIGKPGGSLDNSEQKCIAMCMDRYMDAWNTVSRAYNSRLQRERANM
inactive: [1] -0.049 | [2] 0.049 | [3] 0.012 | [4] -0.035 | [5] 0.013

SLC30A10 (UniProt Q6XR72)
inactive: [1] 0.066 | [2] -0.005 | [3] 0.113 | [4] -0.003 | [5] 0.059

SLC7A6OS (UniProt Q96CW6)
inactive: [1] -0.026 | [2] -0.043 | [3] 0.03 | [4] 0.012 | [5] 0.032

TLK2 isoform 2 (UniProt Q86UE8)
inactive: [1] 0.006 | [2] 0.021 | [3] 0.041 | [4] -0.007 | [5] 0.051

SULT1A1 (UniProt P50225)
UniProt P50225, sequence (P50225 whole entry, looked up): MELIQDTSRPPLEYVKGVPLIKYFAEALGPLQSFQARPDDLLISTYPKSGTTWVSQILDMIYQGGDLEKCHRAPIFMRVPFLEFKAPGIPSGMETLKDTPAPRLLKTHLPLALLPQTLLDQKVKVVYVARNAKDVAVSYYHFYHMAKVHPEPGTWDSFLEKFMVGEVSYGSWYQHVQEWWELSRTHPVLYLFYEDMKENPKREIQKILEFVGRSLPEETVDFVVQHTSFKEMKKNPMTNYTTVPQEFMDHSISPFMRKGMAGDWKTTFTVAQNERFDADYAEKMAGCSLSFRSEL
inactive: [1] -0.083 | [2] 0.064 | [3] -0.021 | [4] -0.06 | [5] -0.066

SRC isoform 2 (UniProt P12931)
inactive: [1] 0.016 | [2] 0.181 | [3] 0.125 | [4] 0.042 | [5] 0.003

SNX15 (UniProt Q9NRS6)
inactive: [1] 0.065 | [2] -0.032 | [3] 0.141 | [4] 0.279 | [5] -0.081

SYMPK (UniProt Q92797)
inactive: [1] -0.127 | [2] 0.034 | [3] 0.101 | [4] -0.006 | [5] 0.02

SLC7A6 (UniProt Q92536)
inactive: [1] -0.063 | [2] 0.023 | [3] 0.053 | [4] 0.012 | [5] 0.06

TJP1 (UniProt Q07157)
inactive: [1] 0 | [2] 0.028 | [3] 0.069 | [4] 0.014 | [5] 0.023

SLC9A6 isoform 2 (UniProt Q92581)
inactive: [1] -0.007 | [2] 0.066 | [3] 0.068 | [4] -0.014 | [5] 0.047

SMG1 (UniProt Q96Q15)
UniProt Q96Q15, sequence (Q96Q15 whole entry, looked up): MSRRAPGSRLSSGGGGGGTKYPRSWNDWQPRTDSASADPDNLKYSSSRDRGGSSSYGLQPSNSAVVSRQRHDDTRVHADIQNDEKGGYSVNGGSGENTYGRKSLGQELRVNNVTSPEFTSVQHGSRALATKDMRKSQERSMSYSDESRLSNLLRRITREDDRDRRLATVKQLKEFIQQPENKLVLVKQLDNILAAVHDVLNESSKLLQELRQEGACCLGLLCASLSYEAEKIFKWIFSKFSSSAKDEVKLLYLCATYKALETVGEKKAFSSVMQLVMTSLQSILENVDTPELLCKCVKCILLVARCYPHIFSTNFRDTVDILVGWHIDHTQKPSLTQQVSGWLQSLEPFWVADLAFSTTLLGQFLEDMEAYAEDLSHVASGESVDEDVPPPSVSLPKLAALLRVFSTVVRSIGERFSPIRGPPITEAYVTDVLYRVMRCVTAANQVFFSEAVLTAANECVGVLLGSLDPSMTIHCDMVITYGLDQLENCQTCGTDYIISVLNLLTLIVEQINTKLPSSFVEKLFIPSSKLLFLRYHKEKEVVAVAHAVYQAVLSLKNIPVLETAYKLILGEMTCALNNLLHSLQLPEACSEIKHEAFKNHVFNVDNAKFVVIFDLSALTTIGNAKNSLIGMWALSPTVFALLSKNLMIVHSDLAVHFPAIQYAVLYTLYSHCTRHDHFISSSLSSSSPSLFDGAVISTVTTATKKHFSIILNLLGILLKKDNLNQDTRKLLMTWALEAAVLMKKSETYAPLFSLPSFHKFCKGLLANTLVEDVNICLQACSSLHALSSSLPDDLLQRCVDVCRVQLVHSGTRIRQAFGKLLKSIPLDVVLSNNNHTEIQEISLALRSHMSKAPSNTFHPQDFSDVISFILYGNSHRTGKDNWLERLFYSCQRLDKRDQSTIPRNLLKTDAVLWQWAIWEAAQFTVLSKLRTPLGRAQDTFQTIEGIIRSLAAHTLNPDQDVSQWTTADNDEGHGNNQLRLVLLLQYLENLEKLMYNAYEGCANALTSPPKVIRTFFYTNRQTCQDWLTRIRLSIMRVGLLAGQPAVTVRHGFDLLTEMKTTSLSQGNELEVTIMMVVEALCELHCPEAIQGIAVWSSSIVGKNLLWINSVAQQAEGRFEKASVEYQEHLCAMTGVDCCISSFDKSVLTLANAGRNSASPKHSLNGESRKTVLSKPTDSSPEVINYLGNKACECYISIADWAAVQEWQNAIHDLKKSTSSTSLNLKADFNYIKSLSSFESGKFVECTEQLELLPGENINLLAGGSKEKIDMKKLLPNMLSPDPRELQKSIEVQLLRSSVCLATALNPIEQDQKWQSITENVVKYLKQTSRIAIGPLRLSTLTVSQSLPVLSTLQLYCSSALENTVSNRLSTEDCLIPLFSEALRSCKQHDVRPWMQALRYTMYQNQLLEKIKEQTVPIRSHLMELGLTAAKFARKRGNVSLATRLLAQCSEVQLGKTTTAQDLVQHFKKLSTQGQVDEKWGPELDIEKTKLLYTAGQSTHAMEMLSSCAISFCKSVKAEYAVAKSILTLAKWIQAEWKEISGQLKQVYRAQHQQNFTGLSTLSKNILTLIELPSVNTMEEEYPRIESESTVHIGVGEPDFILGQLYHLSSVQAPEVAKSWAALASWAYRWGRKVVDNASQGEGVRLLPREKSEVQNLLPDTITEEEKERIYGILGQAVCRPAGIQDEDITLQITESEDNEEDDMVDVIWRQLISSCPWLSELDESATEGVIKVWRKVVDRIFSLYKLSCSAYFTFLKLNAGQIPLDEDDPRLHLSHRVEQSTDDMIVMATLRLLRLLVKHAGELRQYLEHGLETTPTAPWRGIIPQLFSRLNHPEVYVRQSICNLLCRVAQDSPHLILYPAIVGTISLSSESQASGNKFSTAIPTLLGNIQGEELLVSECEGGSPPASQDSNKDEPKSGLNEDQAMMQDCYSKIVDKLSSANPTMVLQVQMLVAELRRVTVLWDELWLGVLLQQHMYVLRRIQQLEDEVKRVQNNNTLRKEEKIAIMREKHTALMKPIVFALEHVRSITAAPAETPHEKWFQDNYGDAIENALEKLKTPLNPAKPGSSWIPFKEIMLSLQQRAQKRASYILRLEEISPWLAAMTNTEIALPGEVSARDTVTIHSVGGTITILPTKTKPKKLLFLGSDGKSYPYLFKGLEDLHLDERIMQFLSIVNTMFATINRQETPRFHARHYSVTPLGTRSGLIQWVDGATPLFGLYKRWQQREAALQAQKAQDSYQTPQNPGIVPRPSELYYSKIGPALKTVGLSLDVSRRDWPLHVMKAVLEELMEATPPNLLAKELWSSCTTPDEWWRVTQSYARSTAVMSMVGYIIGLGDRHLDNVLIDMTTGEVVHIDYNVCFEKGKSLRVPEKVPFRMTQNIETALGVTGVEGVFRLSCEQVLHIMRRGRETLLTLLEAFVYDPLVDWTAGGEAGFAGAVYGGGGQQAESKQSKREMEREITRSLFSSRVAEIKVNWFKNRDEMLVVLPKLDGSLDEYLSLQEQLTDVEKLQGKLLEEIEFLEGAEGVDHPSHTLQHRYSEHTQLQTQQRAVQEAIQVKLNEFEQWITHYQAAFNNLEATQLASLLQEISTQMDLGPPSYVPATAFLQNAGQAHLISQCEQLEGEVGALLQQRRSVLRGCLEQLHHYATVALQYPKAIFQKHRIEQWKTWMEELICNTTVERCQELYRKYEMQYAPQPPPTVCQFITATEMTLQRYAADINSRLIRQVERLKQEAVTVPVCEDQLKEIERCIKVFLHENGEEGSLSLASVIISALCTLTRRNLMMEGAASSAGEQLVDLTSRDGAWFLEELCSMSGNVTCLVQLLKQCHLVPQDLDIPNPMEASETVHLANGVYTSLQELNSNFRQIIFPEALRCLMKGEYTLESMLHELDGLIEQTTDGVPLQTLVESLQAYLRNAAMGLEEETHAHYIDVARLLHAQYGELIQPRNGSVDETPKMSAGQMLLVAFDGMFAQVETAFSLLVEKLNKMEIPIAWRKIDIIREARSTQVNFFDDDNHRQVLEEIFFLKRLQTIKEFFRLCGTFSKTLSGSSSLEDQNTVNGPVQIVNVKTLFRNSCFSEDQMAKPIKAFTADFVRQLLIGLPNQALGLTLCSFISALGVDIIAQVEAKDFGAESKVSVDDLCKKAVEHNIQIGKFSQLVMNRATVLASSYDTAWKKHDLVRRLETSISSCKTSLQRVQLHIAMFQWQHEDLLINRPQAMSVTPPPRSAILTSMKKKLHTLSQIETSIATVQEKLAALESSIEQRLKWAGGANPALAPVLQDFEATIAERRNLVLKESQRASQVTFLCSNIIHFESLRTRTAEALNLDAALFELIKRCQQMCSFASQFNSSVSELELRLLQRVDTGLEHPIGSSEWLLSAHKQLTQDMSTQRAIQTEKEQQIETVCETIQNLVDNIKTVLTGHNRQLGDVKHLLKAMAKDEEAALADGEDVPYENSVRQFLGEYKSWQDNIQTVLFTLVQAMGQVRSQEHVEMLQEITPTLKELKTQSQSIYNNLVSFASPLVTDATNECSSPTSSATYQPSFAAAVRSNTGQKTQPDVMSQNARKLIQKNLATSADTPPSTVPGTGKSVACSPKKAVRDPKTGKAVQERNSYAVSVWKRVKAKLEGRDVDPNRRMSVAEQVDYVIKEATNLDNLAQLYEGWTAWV
inactive: [1] -0.104 | [2] 0.003 | [3] -0.004 | [4] 0.02 | [5] -0.071

SLC27A2 (UniProt O14975)
inactive: [1] 0.038 | [2] 0.036 | [3] 0.141 | [4] 0.011 | [5] -0.027

STK38L (UniProt Q9Y2H1)
active: [2] 0.472
inactive: [1] -0.009 | [3] 0.162 | [4] 0.07 | [5] 0.224
